# In all, about 35,000 sequences were measured (“fluorescence intensity (a.u.)”: median about 10,000, highest 2% from about 52,000 on). The full list was thinned out, with the highest values kept by preference.
# Molecular target: T1, OsWOX13 (Oryza sativa, UniProt Q5QMM3 1-267)
# T1 sequence: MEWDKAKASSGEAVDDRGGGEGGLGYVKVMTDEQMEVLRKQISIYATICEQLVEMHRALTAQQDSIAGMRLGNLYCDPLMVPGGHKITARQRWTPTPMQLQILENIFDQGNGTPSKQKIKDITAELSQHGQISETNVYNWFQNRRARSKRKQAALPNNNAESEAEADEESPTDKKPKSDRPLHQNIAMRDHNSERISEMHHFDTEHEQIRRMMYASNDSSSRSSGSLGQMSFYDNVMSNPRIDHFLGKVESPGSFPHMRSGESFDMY
# Test: protein-binding microarray (RPBM); PBS, 2% BSA, 51.3 ng/ul salmon testes DNA, 50 uM zinc acetate, 200 nM TF, 25 C, 1 h; high values mean tight binding
# Settings: protein: recombinant; tags: N-terminal polyhistidine and DsRed monomer fusion (pET32a); label: CyDye5-dUTP incorporated in the synthesized complementary strand; 3' TTTTT single-stranded linker to array surface; dsDNA, one strand shown
# Summary of the method: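 Binding signal is reported as fluorescence intensity per feature (arbitrary units) from an Axon 4000B scanner. Incubation used 200 nM of each Ni–NTA-purified, N-terminally polyhistidine- and DsRed-fused transcription factor from E. coli BL21-CodonPlus on a double-stranded custom Agilent array for 1 h at 25 °C, with 50 µM zinc acetate in the buffer, followed by washing.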
row,Sequence,binding signal
1,ATGATTGAATGAATGAAACCCTAGTTTGTTTTGATTTGTACGGAGTCACCTAGTGCAG,54400 fluorescence intensity (a.u.)
2,ATAATTGATAATGAAGACCAAGGAAATGCTTCTTTGGTCCCGGAGTCACCTAGTGCAG,54300 fluorescence intensity (a.u.)
3,CACGGATTATTTTGAGCAATTACCGCTCTAATCCGGGGCGCGGAGTCACCTAGTGCAG,3600 fluorescence intensity (a.u.)
4,TCCAATTTACTAATTACCACTTTATACGTACAATTATTGACGGAGTCACCTAGTGCAG,23500 fluorescence intensity (a.u.)
5,TCGTATTTATGGCTAATTATTATTTCAGTGGTAGACGATTCGGAGTCACCTAGTGCAG,6670 fluorescence intensity (a.u.)
6,CTAGAAATTAGGTGATTAATTTATTAAACACAATATTGCCCGGAGTCACCTAGTGCAG,56900 fluorescence intensity (a.u.)
7,TGCTAGATTAAATTTTAAAACTATATTGTTCCTTTCATATCGGAGTCACCTAGTGCAG,12400 fluorescence intensity (a.u.)
8,ATGATGATGATATACACGCCAAATTGAATTAGAAACTGATCGGAGTCACCTAGTGCAG,6800 fluorescence intensity (a.u.)
9,CAAATGATGGAGGTTTCAAATTATACTGTACTTCAGCCATCGGAGTCACCTAGTGCAG,7400 fluorescence intensity (a.u.)
10,ATTGATTATGCCATGATTGGATCTTGGCACAGTGCTCTGCCGGAGTCACCTAGTGCAG,60300 fluorescence intensity (a.u.)
11,TGGGTGATTGATTAGTACTACTGCTGCATCTGCACTGCATCGGAGTCACCTAGTGCAG,38400 fluorescence intensity (a.u.)
12,TAGGAGATTATATTTAAATTAACTTTAAAGAGAAATCTTGCGGAGTCACCTAGTGCAG,11600 fluorescence intensity (a.u.)
13,TTAAAATTATGTTTGAAAATTTAAATTTTAGACGCGGCTTCGGAGTCACCTAGTGCAG,14900 fluorescence intensity (a.u.)
14,GCGAACTTAATTGCTGCTAGAATGCTGCTGAAATTGGTGACGGAGTCACCTAGTGCAG,8360 fluorescence intensity (a.u.)
15,TCCAAATCCTACAATAATTGATTGAATCAAACACAGAAAGCGGAGTCACCTAGTGCAG,41200 fluorescence intensity (a.u.)
16,CTCCACTAATCCTACCAATTAACGAGTCGTACTCAATAATCGGAGTCACCTAGTGCAG,7550 fluorescence intensity (a.u.)
17,AGTTTCCTAATCTATTATATGATAGTACTCGGTCGGAGCTCGGAGTCACCTAGTGCAG,3210 fluorescence intensity (a.u.)
18,TACCATGATTGGGCTGCAACTAAATTGACAGGTCAGCCATCGGAGTCACCTAGTGCAG,60400 fluorescence intensity (a.u.)
19,TTTATTTAATTGATTCGATGAACTTTGTGCCATTAAAATTCGGAGTCACCTAGTGCAG,35000 fluorescence intensity (a.u.)
20,ATTACGTAATTAATTAAAATACAAATTTCAGCATCCTTACCGGAGTCACCTAGTGCAG,42300 fluorescence intensity (a.u.)
21,TAGCTTAGCTCGTATTCGTATAAAACGTAGTACAAGGTTCCGGAGTCACCTAGTGCAG,61300 fluorescence intensity (a.u.)
22,CCTGCACAATCACTGGCTGATGCATCTGCAATGTCACCAACGGAGTCACCTAGTGCAG,4350 fluorescence intensity (a.u.)
23,GCAGATTAGTTGTGGCAAACATTCTCTTGTGTGCAGCACTCGGAGTCACCTAGTGCAG,3650 fluorescence intensity (a.u.)
24,AATGTGATTTTCATGTATCCAATTAAAATATTTTAAGAAGCGGAGTCACCTAGTGCAG,9180 fluorescence intensity (a.u.)
25,GAATAATCAATTGCCGAATACGTTCTGGACATGGATATTGCGGAGTCACCTAGTGCAG,6880 fluorescence intensity (a.u.)
26,AAGATGAGGTGATAGACTGACTAGCACTGAGCTTGCCCGGCGGAGTCACCTAGTGCAG,14400 fluorescence intensity (a.u.)
27,CTAATGAGCCTAATTAATCCATGATTAGCCTATGTGATGCCGGAGTCACCTAGTGCAG,43000 fluorescence intensity (a.u.)

row,Sequence,binding signal
1,CTTAATAACTTTCTCGGATTTAATGTGTGACTCACCATTCCGGAGTCACCTAGTGCAG,3340 fluorescence intensity (a.u.)
2,GTTATGATTAATTGCGCCATTAGGATATTAATTAATCTGGCGGAGTCACCTAGTGCAG,54500 fluorescence intensity (a.u.)
3,TGAAAATTTTGTCGGAAATTTATCAGTGTATCAACTGTCTCGGAGTCACCTAGTGCAG,6470 fluorescence intensity (a.u.)
4,CTTGATTTATTGATTGATTAATAAAACATTTTATTTCCAACGGAGTCACCTAGTGCAG,56900 fluorescence intensity (a.u.)
5,CTGTAATCTTGCTGATTGAATTCTATTTTGATGTGCAGAGCGGAGTCACCTAGTGCAG,44800 fluorescence intensity (a.u.)
6,TTTGTTAAATTTCTCAATTGATTCATAATTCTTTATTAGCCGGAGTCACCTAGTGCAG,10300 fluorescence intensity (a.u.)
7,CGAAGATTGAGTCCTTTGAAGCCGAGCTCTCCATGGCCATCGGAGTCACCTAGTGCAG,17100 fluorescence intensity (a.u.)
8,CGTTTAATTGTGTATATATATAGCCACATTAAAGTACACACGGAGTCACCTAGTGCAG,11100 fluorescence intensity (a.u.)
9,ATCTTAATTGAAACAAACACAGCTTTAGTATATGCATGTCCGGAGTCACCTAGTGCAG,58900 fluorescence intensity (a.u.)
10,TCATATAATTGGATTTATAATTAATCACCAATACCAAACTCGGAGTCACCTAGTGCAG,35300 fluorescence intensity (a.u.)
11,TTTAGATAATTAATATTTAAATAATTATACTCTCGTTTTGCGGAGTCACCTAGTGCAG,29600 fluorescence intensity (a.u.)
12,CTCAAAATTTAAATTTAAGGTTAAAAGTTAAAATTTTACGCGGAGTCACCTAGTGCAG,21200 fluorescence intensity (a.u.)
13,TTATAATTGTAAATTTTACAAATTAGTCCTCACCTGTTCTCGGAGTCACCTAGTGCAG,53400 fluorescence intensity (a.u.)
14,TTTTAGTAAATTAATAAATATTTATTTTGTTATTTAATACCGGAGTCACCTAGTGCAG,13200 fluorescence intensity (a.u.)
15,ATTAATTGAGTTTTATTTTATTGTAAATTTGATTTAATAGCGGAGTCACCTAGTGCAG,37200 fluorescence intensity (a.u.)
16,AAAATTAAATTGATGGTATTACTAGCATTAATTAGCCACTCGGAGTCACCTAGTGCAG,62800 fluorescence intensity (a.u.)
17,GTATGTTATTATATCAATTAGATTTATGCTAGCACTGTCGCGGAGTCACCTAGTGCAG,15200 fluorescence intensity (a.u.)
18,AATACTTATTAATAATTAACATGTGTTAATTCATTGCTTCCGGAGTCACCTAGTGCAG,13400 fluorescence intensity (a.u.)
19,TTAATTACTATCATTAGTGTTAAGTATATATTAACTAATGCGGAGTCACCTAGTGCAG,25900 fluorescence intensity (a.u.)
20,AAGAATTGATAGATGAAACGTGATTAGATACTAACTATACCGGAGTCACCTAGTGCAG,41200 fluorescence intensity (a.u.)
21,GCTAATTATAGTTTAATTAGGCTTAATAAATTTACAGTTTCGGAGTCACCTAGTGCAG,42300 fluorescence intensity (a.u.)
22,TTGTAAAATTATATTTATTTAAGATGAAGGGAGTACTATCCGGAGTCACCTAGTGCAG,4920 fluorescence intensity (a.u.)
23,TGTGACATTTCCAATCACTAATTGATCAATTGCACAACAACGGAGTCACCTAGTGCAG,38100 fluorescence intensity (a.u.)
24,CATGATGATAGTGATAGCAACTCAAGCAATACTAACGCACCGGAGTCACCTAGTGCAG,14700 fluorescence intensity (a.u.)
25,TGAATATGTCCCAAATTAATTGTCACAATGGAGTACTAATCGGAGTCACCTAGTGCAG,3200 fluorescence intensity (a.u.)
26,ATGACACATGCCGTTGATTGGTTGACACAGATCGGATTCGCGGAGTCACCTAGTGCAG,46900 fluorescence intensity (a.u.)
27,AGATAGATAGATAGATAGATAGATAGATAGATAGATAGATCGGAGTCACCTAGTGCAG,55700 fluorescence intensity (a.u.)

# Source: paper PMC7819943, “Rice protein-binding microarrays: a tool to detect cis-acting elements near promoter regions in rice”
